Shown are actives, neighbours in structure and some others; about 14% of the full set was active somewhere.
HCV inhibitor: qHTS Assay for Inhibitors of Hepatitis C Virus (HCV). Huh7.5.1 HCVcc-Cre infection, luciferase reporter, 44 h. 340,000 compounds, 3.4% hits. Potency, µM (titrated, usually from 41.8 µM), for the others: at the highest dose activity change, negative = inhibition, usual class: inhibitors; further: potency means the concentration at half of the fitted maximal effect
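Compounds are dispensed onto cells plated 4 h earlier at 1,000 per well, with HCVcc-Cre virus (about 0.5 moi) added next. Following 44 h of culture, luminescent signal is measured for 15 sec after 15 min with substrate at room temperature.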
Pf growth 96h: Primary qHTS for delayed death inhibitors of the malarial parasite plastid, 96 hour incubation; P. falciparum luciferase reporter growth, 96 h; Potency, µM (doses to about 28.7 µM), without a hit: top-dose activity change, negative = inhibition, actives largely listed as inhibitors; 320,000 compounds, 6.9% hits; AID 504834, 2011; further: potency means the concentration at half of the fitted maximal effect
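96 h incubation, 37 C, 5% CO2, of luciferase-reporter P. falciparum-infected RBCs (2% hematocrit, 0.05% parasitemia final) with test compounds; endpoint luminescence.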
LASV entry inh: qHTS for Inhibitors of binding or entry into cells for Lassa Virus; Lassa virus pseudotype entry inhibition, cell reporter; Potency, µM (highest dose often 37.9 µM), inactives show at the top dose activity change, negative = inhibition, usual class: inhibitors; 300,000 compounds, 1.2% hits; AID 540256, 2011; calls by dose curve; tested in HEK293 cells; further: potency means the concentration at half of the fitted maximal effect; nearly all actives have a fitted effect of over 50% in size
MARV entry inh: qHTS for inhibitors of binding or entry into cells for Marburg Virus. Marburg virus pseudotyped entry inhibition, cell reporter. Potency, µM (series often up to 37.8 µM), for the others: top-dose activity change, negative = inhibition, most hits filed as inhibitors. 300,000 compounds, 1.8% hits; calls by dose curve; tested in HEK293 cells; further: potency means the concentration at half of the fitted maximal effect
Pf growth 48h: Primary qHTS for delayed death inhibitors of the malarial parasite plastid, 48 hour incubation | P. falciparum luciferase growth in erythrocytes, 48 h | Potency, µM (doses to about 28.7 µM), for the others: at the top dose activity change, negative = inhibition, actives largely listed as inhibitors | 310,000 compounds, 5.9% hits | AID 504832, 2011; further: potency means the concentration at half of the fitted maximal effect
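Read-out is firefly luciferase luminescence from an integrated reporter in P. falciparum, so falling signal marks reduced parasite growth. Infected erythrocytes were at 2% hematocrit and 0.1% parasitemia (final) in Albumax-supplemented RPMI 1640.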
HCMV antiviral: qHTS Assay for inhibitors of the human cytomegalovirus (HCMV). 410,000 compounds, 4.5% hits. activity change, negative = inhibition, % at 57.5 µM. HFF cells, HCMV-luciferase reporter, 72 h; stronger effect = lower value; in the data active means activity change below about -60%; inconclusive means no clear call, values can overlap the other calls; inactive means above about -39%
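HFF cells seeded 16 h at 37C, treated with compounds, infected with luciferase-reporter HCMV at MOI 1 PFU/cell; luciferase read at 72 h post infection, normalized to buffer-only and Salinomycin controls.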
* = called active by the depositor; i = inactive; ? = inconclusive; · = no result shown; [ ] = dose if it differs, or a comment. Unless noted, the call rests on the fitted dose curve; in most records, active means well fitted inhibition curve with a large enough effect; inconclusive means small, poorly fitted or top-dose-only effect, or another doubt; inactive means no such curve, though single readings can be large or run the other way. On the % scale 0 is the no-effect control and ±100 the full control effect.

SMILES	HCV inhibitor	Pf growth 96h	LASV entry inh	MARV entry inh	Pf growth 48h	HCMV antiviral
Cc1c(C(=O)Nc2ccncc2)sc2nc(-c3ccccc3)cn12	3.5µM*	?	·	·	4.1µM*	-36
CN(C)Cc1cn(CC[C@@H]2CC[C@@H](NC(=O)Nc3ccccc3F)[C@@H](CO)O2)nn1	·	·	·	·	·	3
c1ccc2c(-c3nnc(SCc4cn5ccccc5n4)o3)c[nH]c2c1	-18%	12µM*	-24%	22%	·	19
CCc1noc(C)c1C(=O)N(CC)CC(=O)NCc1ccc(Cl)cc1	9%	-10%	·	·	12%	?
Cc1c(C)n(CCN(C)C)c2ncnc(NCc3ccccc3)c12	-29%	4%	0%	-27%	-4%[0.00184 µM]	-20
O=C(NCc1n[nH]c(=O)c2ccccc12)C1CC(=O)N(c2ccccc2)C1 (stereo not drawn)	?	0%	-22%	?	27%	-17
CC(NC(=O)Cc1cccs1)C(c1cccs1)N1CCOCC1 (stereo not drawn)	9%	·	13%	-16%	13µM*	9
COc1cc(CC(=O)OCC(=O)c2ccc(F)cc2)cc(OC)c1OC	32%	·	?	11%	·	10
CCc1ccccc1NC(=O)CSc1nc2n[nH]c(C)c2c(=N)n1-c1cccc(OC)c1	?	·	-13%	?	13µM*	3
COCC(=O)Nc1c(C(=O)Nc2ccc3c(c2)OCCO3)oc2ccccc12	?	i	?	11µM*	369%	56
CCC(=O)Nc1c(C(=O)Nc2ccc3c(c2)OCCO3)oc2ccccc12	-25%	i	?	-4%	304%	40
O=[N+]([O-])c1ccc(O)c(/C=N/NC2=NS(=O)(=O)c3ccccc32)c1	-13%	5%[5.75 µM]	-1%[46.1 µM]	?	2.6µM*	22
O=C(NCc1ccco1)C1CCN(C(=O)c2cc3sccc3n2Cc2ccc(F)cc2)CC1	?	6%	10µM*	4%	1.9µM*	-7
COc1ccc(NC(=O)/C(Cl)=C(/Cl)S(=O)Cc2ccc(Cl)cc2)cn1 (stereo not drawn)	7.9µM*	?	3.2µM*	?	-36%	-100*
O=C(c1cc2ccccc2cc1O)N1CCCC(C(F)(F)F)C1 (stereo not drawn)	-3%	?	·	·	-4%	?
O=C1C(Cc2ccccc2)Nc2ncnc(N3CCN(c4ccccc4)CC3)c2N1Cc1ccc(Br)cc1 (stereo not drawn)	?	·	·	·	·	-32
COc1ccc(Cl)cc1NC(=O)CSc1nc(=O)n(CCN(C)C)c2c1CCCC2	11µM*	?	?	?	?	-8
O=C(c1cnc(Cl)c(Cl)c1)N1CCN(S(=O)(=O)c2ccc3ccccc3c2)CC1	11µM*	-2%	1%	?	-10%	23
CCN1CCN(S(=O)(=O)c2ccc(Cl)c(C(=O)Nc3nnc(C)s3)c2)CC1	2%	-2%	-12%	-18%[46.1 µM]	?	-6
O=C(NCCc1ccc(F)cc1)c1cc2ccccc2oc1=O	20%	-9%	·	·	11%	14
O=C1c2oc3ccccc3c(=O)c2C(c2ccc(Br)cc2)N1c1ccccn1 (stereo not drawn)	·	·	-1%[46.1 µM]	·	·	2
COc1ccccc1CN1CC(C(=O)N(C)CCc2nc3ccc(F)cc3[nH]2)CCC1=O (stereo not drawn)	9%	10µM*	·	·	-12%	-24
NC(=O)[C@H]1CC2(CC(c3cccc(NC(=O)COc4ccc(Cl)cc4)c3)=NO2)CN1C(=O)C(c1ccccc1)c1ccccc1 (stereo partly drawn)	?	?	·	·	13µM*	-17
O=C(Nc1nc2ccccc2n1CCN1CCOCC1)c1cccc([N+](=O)[O-])c1	·	·	12%	?	·	·
Cc1ccc(-c2cc(C(=O)NCc3ccco3)no2)cc1	-1%	-13%	?	12%	88%	25
SMILES	HCV inhibitor	Pf growth 96h	LASV entry inh	MARV entry inh	Pf growth 48h	HCMV antiviral
CCN1C(C(=O)c2ccccc2)=C(OC(=O)c2ccccc2OC)c2ccccc2S1(=O)=O	·	·	?	-24%[46.1 µM]	·	-73*
COc1cccc(NC(=O)CCN2CCN(c3ccccc3F)CC2)c1	-8%	12µM*	-21%	?	18%	-26
CC(=O)c1ccc(N2CCN(C(=O)/C=C/c3ccc(S(=O)(=O)N4CCOCC4)cc3)CC2)cc1	?	?	?	?	?	-38
COc1ccc(-c2cn3nc(C)c(C)nc3n2)cc1OC	-7%	268%	·	·	129%	0
CC(=O)CN1C(=O)NC(c2ccccc2)(c2ccccc2)C1=O	18%	18%	11%	0%[46.1 µM]	19%	-31
Cc1cc(Br)cc(C)c1OCC(=O)Nc1ccc(S(=O)(=O)Nc2ncccn2)cc1	·	·	-16%[46.1 µM]	-1%[46.1 µM]	·	13
C[C@H]1O[C@@H](OC2CC[C@]3(C=O)[C@H]4CC[C@]5(C)[C@@H](C6=CC(=O)OC6)CC[C@]5(O)[C@@H]4CC[C@]3(O)C2)CC2OC(C)(C)OC21 (stereo partly drawn)	1µM*	?	·	·	·	-97*
CCNC(=S)N1CCN(c2ccccn2)CC1	3%	?	4%[46.1 µM]	-5%[46.1 µM]	2%	2
N#Cc1c(NC(=O)CSc2ncnc3sccc23)oc(-c2ccco2)c1-c1ccco1	-28%	2.3µM*	-3%	2%	·	-19
c1ccc(Cn2c(CN3CCCC3)nc3ccccc32)cc1	14%	9.3µM*	20%	-27%	?	9
C[C@@H]1Cn2cnc(C(=O)N3CCN(C(=O)OC(C)(C)C)CC3)c2C(=O)N1	·	·	·	·	·	-9
N/C(=N\c1nc(CSc2ccc(Cl)cc2)cc(=O)[nH]1)Nc1cccc2ccccc12	6%	?	2%	?	·	-73*
CCSc1nnc2c(n1)OC(c1ccc(OC)cc1OC)N(C(C)=O)c1ccccc1-2 (stereo not drawn)	·	·	-27%[46.1 µM]	-7%[46.1 µM]	·	-63*
CCCCCC=CCC=CCCCCCCCC(=O)OCC	·	2%	·	·	-6%	·
CC(C)CC(=O)N1CCN(S(=O)(=O)c2ccc3ccccc3c2)CC1	?	?	-26%	-20%	·	-88*
CCOc1ccccc1N1C(=O)NC(=O)/C(=C/c2ccc3c4c(cccc24)CC3)C1=O	16%	?	-8%	2%	40%	49
Oc1ccc(/C=N/Nc2ccnc3cc(Cl)ccc23)cc1O	?	0.74µM*	·	·	0.66µM*	-60*
Cc1nc(NC(=O)C2CC2)sc1C(=O)Nc1ccccc1Cl	?	-13%	·	·	83%	-104*
Fc1ccc(C(CCNCc2cccs2)c2ccco2)cc1 (stereo not drawn)	-4%	?	-1%	7.9µM*	?	-16
CCOC(=O)c1cccc(Nc2ncnc3ccc(C)cc23)c1	25µM*	9.3µM*	-17%	?	12µM*	-24
CCn1c(=NC(=O)c2ccc(S(=O)(=O)N3CCCCC3)cc2)sc2cccc(OC)c21	·	·	14%[46.1 µM]	0%[46.1 µM]	·	-7
C/C=C/c1cc(CN2CCN(c3ccc(OC)cc3)CC2)c(O)c(OC)c1	-21%	?	3%	1%[46.1 µM]	1.5µM*	-15
CC(C)CCn1c(NCCc2ccccc2)nc2c1c(=O)n(C)c(=O)n2C	?	?	·	·	?	-24
CCN1C(=O)c2ccccc2Sc2ccc(NC(=O)c3ccc(Cl)cc3)cc21	·	·	18%[46.1 µM]	·	·	12
CCOC(=O)c1cnn(-c2cccc(Cl)c2)c1N	9%	27%	-10%	?	55%	62

Screening data (PubChem)
